Whole data set: some 68,000 sequences, median “fluorescence intensity (a.u.)” near 9,100, cut for the highest 2% near 16,000. This excerpt belongs to a sample that is enriched for the highest values.
Biological target: OsWRKY34 (Oryza sativa, UniProt Q0JBA9 1-250)
Test: protein-binding microarray (RPBM); PBS, 2% BSA, 51.3 ng/ul salmon testes DNA, 50 uM zinc acetate, 200 nM TF, 25 C, 1 h; high values mean tight binding
Conditions: protein: recombinant; tags: N-terminal polyhistidine and DsRed monomer fusion (pET32a); label: CyDye5-dUTP incorporated in the synthesized complementary strand; 3' TTTTT single-stranded linker to array surface; dsDNA, one strand shown
In short: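 Per-feature fluorescence intensity (arbitrary units), read on an Axon 4000B scanner, is the binding signal. Transcription factors carrying an N-terminal polyhistidine tag and DsRed fusion were expressed in E. coli BL21-CodonPlus and purified on Ni–NTA. A custom Agilent array, made double-stranded by primer extension with Cy5-dUTP and blocked with 2% BSA, was incubated with 200 nM protein in PBS, 2% BSA, salmon testes DNA and 50 µM zinc acetate at 25 °C for 1 h and then washed.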

OsWRKY34, sequence (Q0JBA9 entry or part of it): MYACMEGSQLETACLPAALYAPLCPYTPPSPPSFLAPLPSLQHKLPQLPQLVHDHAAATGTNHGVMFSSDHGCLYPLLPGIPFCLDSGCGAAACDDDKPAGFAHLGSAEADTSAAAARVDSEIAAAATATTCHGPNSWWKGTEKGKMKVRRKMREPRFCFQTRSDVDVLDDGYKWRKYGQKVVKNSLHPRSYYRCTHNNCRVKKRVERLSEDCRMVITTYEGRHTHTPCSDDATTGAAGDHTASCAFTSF

Question: How did the binding signal turn out when “ATAGATGACGCCGTTGATTTTTTCTCACATGTTTGACCGTCGGAGTCACCTAGTGCAG” was run?
Answer: Its binding signal is 15600 fluorescence intensity (a.u.).

Question: For “GCTACACCGCACCCACCACAGCCAGACTTGAACTTGTTGACGGAGTCACCTAGTGCAG”, which binding signal is on record?
Answer: The binding signal was 8950 fluorescence intensity (a.u.).

Question: How did the binding signal turn out when “AGATAGTGGTGGTGGTCTGTGCATCGTTGACTTGATCATGCGGAGTCACCTAGTGCAG” was run?
Answer: Its binding signal is 10900 fluorescence intensity (a.u.).

Question: For “ATTTTGACTTTTTCTTGTACTGTTTGACCATTCATCTTATCGGAGTCACCTAGTGCAG”, which binding signal is on record?
Answer: Its binding signal is 16200 fluorescence intensity (a.u.).

Question: “CCCATTTGCCATGTCAACGCACCGTACTAATTAATCCTTGCGGAGTCACCTAGTGCAG” was tested. Which binding signal did it give?
Answer: Its binding signal is 10200 fluorescence intensity (a.u.).

Question: How did the binding signal turn out when “TACGAGCTTCTCCTCCTCCGCTGGTCATCATCCTACCTGTCGGAGTCACCTAGTGCAG” was run?
Answer: The binding signal was 8440 fluorescence intensity (a.u.).

Question: With “TTTCTCTTTGCACCCTAGCCTCATGTTCTTCTTCTTCCTCCGGAGTCACCTAGTGCAG” as the sequence, how does the binding signal read?
Answer: Its binding signal is 8680 fluorescence intensity (a.u.).

Question: For “TCACCCACCTGTTGACTACCATCACCACTCCTCGTCTGGACGGAGTCACCTAGTGCAG”, which binding signal is on record?
Answer: The binding signal was 8590 fluorescence intensity (a.u.).

Question: With “TGTAAGTCATTCCACCATTTCCCACATTCATATTGATGCCCGGAGTCACCTAGTGCAG” as the sequence, how does the binding signal read?
Answer: Its binding signal is 8890 fluorescence intensity (a.u.).

Question: How did the binding signal turn out when “ATTTTGAGTTTTTACTTGTAACGTTTGACCACTTGTCTTACGGAGTCACCTAGTGCAG” was run?
Answer: The binding signal was 8620 fluorescence intensity (a.u.).

Question: Which binding signal does the source give for “TTGGCGCGCGGTTGGTGGGGCGGTGGTGGTGGTGGTGCCTCGGAGTCACCTAGTGCAG” here?
Answer: Its binding signal is 17400 fluorescence intensity (a.u.).

Question: How did the binding signal turn out when “TCTTCTTCTTGTTTCGGCTTCCGCCTCCGTCCCGCGCGCGCGGAGTCACCTAGTGCAG” was run?
Answer: Its binding signal is 13800 fluorescence intensity (a.u.).

Question: For “ACTTTTTAACCAACGTTTGACCATTCGTCTTATTCAAATTCGGAGTCACCTAGTGCAG”, which binding signal is on record?
Answer: Its binding signal is 10600 fluorescence intensity (a.u.).

Question: For “AGCTGAGGGGCGGCGGCGGCTGGCAAGGGGCGGCGGCGGCCGGAGTCACCTAGTGCAG”, which binding signal is on record?
Answer: Its binding signal is 10900 fluorescence intensity (a.u.).

Question: For “GCTTTTCTTTGTCCATCCATCTATCTTTTTCTCCATCTTTCGGAGTCACCTAGTGCAG”, which binding signal is on record?
Answer: Its binding signal is 8440 fluorescence intensity (a.u.).

Question: “AGATTACGCCGTTAACTTTTTCTCACATGTTTGACCATTCCGGAGTCACCTAGTGCAG” was tested. Which binding signal did it give?
Answer: The binding signal was 11000 fluorescence intensity (a.u.).

Question: “AGCAGTTGTATTGTTGTGAAATTTAATTTGCTCTTTGACCCGGAGTCACCTAGTGCAG” was tested. Which binding signal did it give?
Answer: The binding signal was 8200 fluorescence intensity (a.u.).

Question: “CGCAGTCCGAAGTTGATTTTTTTTTTTTTTACGGAGTACTCGGAGTCACCTAGTGCAG” was tested. Which binding signal did it give?
Answer: Its binding signal is 8250 fluorescence intensity (a.u.).

Question: Which binding signal does the source give for “CTATTATCTCCAGGGTGGGGTGGGGCCCATACGGCCAGGACGGAGTCACCTAGTGCAG” here?
Answer: The binding signal was 10400 fluorescence intensity (a.u.).

Question: “TGTTTTGTGGGGAGGGGTGTACATATACAACTTAGTACTCCGGAGTCACCTAGTGCAG” was tested. Which binding signal did it give?
Answer: Its binding signal is 20300 fluorescence intensity (a.u.).

Question: With “CAGGGCCATGTTCGCTGATACATTGTGTTGGATTGCACTGCGGAGTCACCTAGTGCAG” as the sequence, how does the binding signal read?
Answer: The binding signal was 8030 fluorescence intensity (a.u.).

Question: “CTATGTTCATCCTCGTGTCATATTGTGTTCATCTTCATACCGGAGTCACCTAGTGCAG” was tested. Which binding signal did it give?
Answer: Its binding signal is 11600 fluorescence intensity (a.u.).

Question: “TGTTTGCACCTTATTACGGTTCTGCGCGCTCTCTCTCTCGCGGAGTCACCTAGTGCAG” was tested. Which binding signal did it give?
Answer: The binding signal was 8560 fluorescence intensity (a.u.).

Question: Which binding signal does the source give for “ATCACACGCTGCACCTCTCCCGCGCCCACCAGTCCACTCACGGAGTCACCTAGTGCAG” here?
Answer: The binding signal was 18500 fluorescence intensity (a.u.).

Question: Which binding signal does the source give for “GTGGGCCCCGCCCGTGTGATCGTGTCTCTGTTTCGTTTTCCGGAGTCACCTAGTGCAG” here?
Answer: Its binding signal is 12100 fluorescence intensity (a.u.).

Question: With “TGCCAAGGACTGCATCTTCATCATTGCCTGGGTGTCCACCCGGAGTCACCTAGTGCAG” as the sequence, how does the binding signal read?
Answer: The binding signal was 8700 fluorescence intensity (a.u.).

Question: How did the binding signal turn out when “CCACTTTAGATCCCAAATTATATATGGTCGAGTTCTTTTCCGGAGTCACCTAGTGCAG” was run?
Answer: The binding signal was 9470 fluorescence intensity (a.u.).

Question: For “CTCTGTGTTGTTTTTGGCATGTGTTTGATATTTGGAGTTCCGGAGTCACCTAGTGCAG”, which binding signal is on record?
Answer: Its binding signal is 16600 fluorescence intensity (a.u.).

Question: “AATTCTTTTGTCGTATTATCCTATCTACTTCCACTTATAACGGAGTCACCTAGTGCAG” was tested. Which binding signal did it give?
Answer: Its binding signal is 8560 fluorescence intensity (a.u.).

Question: With “TTGTTGGCAAGTTTCTTCCCTTGTCTCTCTCTTGTGAGACCGGAGTCACCTAGTGCAG” as the sequence, how does the binding signal read?
Answer: Its binding signal is 8700 fluorescence intensity (a.u.).

Question: “ATGCCGCTCTATCTCTCTCTCTCTCTCTCTCTCTCTCTCTCGGAGTCACCTAGTGCAG” was tested. Which binding signal did it give?
Answer: Its binding signal is 9760 fluorescence intensity (a.u.).

Question: With “TATATATACACACACACACAAACACACACACACACACACACGGAGTCACCTAGTGCAG” as the sequence, how does the binding signal read?
Answer: The binding signal was 8720 fluorescence intensity (a.u.).

Question: For “GTTTCTTACCCATCTACTATGGCCTATTTAACCCTGCGCCCGGAGTCACCTAGTGCAG”, which binding signal is on record?
Answer: Its binding signal is 11000 fluorescence intensity (a.u.).

Question: With “AACCTACTAGCTAGCTTAGTGTACTCTGTGTACTGTATATCGGAGTCACCTAGTGCAG” as the sequence, how does the binding signal read?
Answer: The binding signal was 8190 fluorescence intensity (a.u.).

Question: How did the binding signal turn out when “ACATTTCTGTTATTCCCCGCGGACAAGTCACAACTACTTCCGGAGTCACCTAGTGCAG” was run?
Answer: The binding signal was 9830 fluorescence intensity (a.u.).

Question: How did the binding signal turn out when “GAATGGTCAAACACGTACTAAAAAAGTCAACGGTGTCAAACGGAGTCACCTAGTGCAG” was run?
Answer: Its binding signal is 17500 fluorescence intensity (a.u.).

Question: With “CATTTTATTGTGAACTTTTTCCTTTTAAACTCGATGTTTACGGAGTCACCTAGTGCAG” as the sequence, how does the binding signal read?
Answer: Its binding signal is 10700 fluorescence intensity (a.u.).

Question: “AATTCTATGCCTCGATACATTTTTGGTGTTTATTATGGTTCGGAGTCACCTAGTGCAG” was tested. Which binding signal did it give?
Answer: Its binding signal is 8460 fluorescence intensity (a.u.).

Question: For “CGCAACCCCAAGCACTGGTGTTCTACATTCAATCAATCATCGGAGTCACCTAGTGCAG”, which binding signal is on record?
Answer: Its binding signal is 38500 fluorescence intensity (a.u.).

Question: How did the binding signal turn out when “CTGCAATCTAGCCATCTGTTATCTATCCATGCATCGATGTCGGAGTCACCTAGTGCAG” was run?
Answer: Its binding signal is 8120 fluorescence intensity (a.u.).

Question: Which binding signal does the source give for “GTTTTTCATATTTGACGATCAAACGGTGGTTTTAAAACTTCGGAGTCACCTAGTGCAG” here?
Answer: The binding signal was 8140 fluorescence intensity (a.u.).

Question: Which binding signal does the source give for “ATATTTATGTGCCAAATATTGTCAATTGTTCCTCTTGTTACGGAGTCACCTAGTGCAG” here?
Answer: Its binding signal is 9080 fluorescence intensity (a.u.).

From PMC7819943, “Rice protein-binding microarrays: a tool to detect cis-acting elements near promoter regions in rice”
